# Results taken from the supplement of paper PMC10646978.
# ± gives the standard deviation.
# What was measured:
# Conditions in all cases: modulator concentration 10 µM
# [1] = tested on: RAW-Dual (murine macrophage reporter line); experiment: NF-kB reporter (SEAP) activity fold change vs agonist alone; higher = enhanced NF-kB activity
# Outline: (§1)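 RAW-Dual murine macrophage reporter cells were plated at 50 000 per well in 384-well plates, pin-transferred compound to 10 μM final, and pre-incubated for 1 hour at 37 °C before a PRR agonist was added and the cells incubated overnight. NF-κB activity was read from supernatant SEAP with QUANTI-Blue at 620 nm absorbance, and IRF activity from Lucia luciferase with QUANTI-Luc by luminescence. Each signal was expressed as fold change by dividing by the mean agonist-only control on the same plate. Two replicate plates were averaged, with errors obtained by propagation.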
# [2] = tested on: RAW-Dual (murine macrophage reporter line); experiment: IRF reporter (Lucia luciferase) activity fold change vs agonist alone; higher = enhanced IRF activity
# Outline: as §1
# [3] = tested on: RAW-Dual (murine macrophage reporter line); experiment: viability score (confluency relative to resting cells, overnight) (fraction); higher = more viable, active = viable (0.7 or more)
# Outline: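 Two confluency masks, generated with IncuCyte software over all imaged wells, were applied to IncuCyte images of RAW-Dual macrophages. The cells, in 384-well plates, had been exposed overnight to 10 μM final compound. The viability score is confluency as a fraction of resting cells, and a compound met the cutoff only with both masks above 70% of resting cells.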
# [4] = agonist: CpG ODN 1826 0.5 ug/mL
compound,measurement,setting,value
CCOC(=O)C1=C(C)NC(C)=C(C(=O)OC)C1c1ccc(C)cc1 (stereo not drawn),NF-kB reporter,[1]; [4],0.782 ± 0.069
same,NF-kB reporter,[1]; agonist: LPS 0.1 ug/mL,0.743 ± 0.062
same,NF-kB reporter,[1]; agonist: MPLA […],1.2 ± 0.046
same,IRF reporter,[2]; agonist: 3'3'-cGAMP 10 ug/mL,0.815 ± 0.13
same,IRF reporter,[2]; agonist: LPS 0.1 ug/mL,0.914 ± 0.039
same,IRF reporter,[2]; agonist: MPLA […],1.34 ± 0.087
same,viability score,[3],0.935 (active)
Cc1cc(=O)n(-c2ccccc2)n1C,NF-kB reporter,[1]; [4],0.98 ± 0.18
same,NF-kB reporter,[1]; agonist: LPS 0.1 ug/mL,1.02 ± 0.08
same,NF-kB reporter,[1]; agonist: MPLA […],0.99 ± 0.095
same,IRF reporter,[2]; agonist: 3'3'-cGAMP 10 ug/mL,1.02 ± 0.033
same,IRF reporter,[2]; agonist: LPS 0.1 ug/mL,1.27 ± 0.18
same,IRF reporter,[2]; agonist: MPLA […],1.22 ± 0.14
same,viability score,[3],0.995 (active)
CC(C)(C)C1(O)CC(C(F)(F)F)=NN1C(=O)c1ccc([N+](=O)[O-])cc1 (stereo not drawn),NF-kB reporter,[1]; [4],0.644 ± 0.056
same,NF-kB reporter,[1]; agonist: LPS 0.1 ug/mL,0.79 ± 0.095
same,NF-kB reporter,[1]; agonist: MPLA […],1.01 ± 0.035
same,IRF reporter,[2]; agonist: 3'3'-cGAMP 10 ug/mL,1.38 ± 0.13
same,IRF reporter,[2]; agonist: LPS 0.1 ug/mL,1.13 ± 0.14
same,IRF reporter,[2]; agonist: MPLA […],1.66 ± 0.33
same,viability score,[3],0.941 (active)
O=S(=O)(NCc1ccc(-c2cccnc2)nc1)c1ccc(OC(F)(F)F)cc1,NF-kB reporter,[1]; [4],0.947 ± 0.068
same,NF-kB reporter,[1]; agonist: LPS 0.1 ug/mL,1.01 ± 0.091
same,NF-kB reporter,[1]; agonist: MPLA […],0.873 ± 0.058
same,IRF reporter,[2]; agonist: 3'3'-cGAMP 10 ug/mL,0.961 ± 0.054
same,IRF reporter,[2]; agonist: LPS 0.1 ug/mL,1.09 ± 0.066
same,IRF reporter,[2]; agonist: MPLA […],1.16 ± 0.11
same,viability score,[3],1.01 (active)
O=C(CCCCCN1C(=O)c2cccc3cccc(c23)C1=O)NCCO,NF-kB reporter,[1]; [4],0.954 ± 0.082
same,NF-kB reporter,[1]; agonist: LPS 0.1 ug/mL,1.01 ± 0.082
same,NF-kB reporter,[1]; agonist: MPLA […],0.872 ± 0.074
same,IRF reporter,[2]; agonist: 3'3'-cGAMP 10 ug/mL,0.886 ± 0.036
same,IRF reporter,[2]; agonist: LPS 0.1 ug/mL,1.29 ± 0.086
same,IRF reporter,[2]; agonist: MPLA […],1.19 ± 0.14
same,viability score,[3],1 (active)
O=C(Nc1c(Cl)cncc1Cl)c1ccc(OC(F)F)c(OCC2CC2)c1,NF-kB reporter,[1]; [4],2.48 ± 0.36
same,NF-kB reporter,[1]; agonist: LPS 0.1 ug/mL,1.99 ± 0.17
same,NF-kB reporter,[1]; agonist: MPLA […],1.44 ± 0.1
same,IRF reporter,[2]; agonist: 3'3'-cGAMP 10 ug/mL,0.804 ± 0.025
same,IRF reporter,[2]; agonist: LPS 0.1 ug/mL,0.908 ± 0.094
same,IRF reporter,[2]; agonist: MPLA […],1.24 ± 0.22
same,viability score,[3],0.968 (active)
CCC(=O)CC(O)(c1ccccc1)C(F)(F)F (stereo not drawn),NF-kB reporter,[1]; [4],1.04 ± 0.099
same,NF-kB reporter,[1]; agonist: LPS 0.1 ug/mL,0.955 ± 0.19
same,NF-kB reporter,[1]; agonist: MPLA […],1.02 ± 0.049
same,IRF reporter,[2]; agonist: 3'3'-cGAMP 10 ug/mL,1.01 ± 0.14
same,IRF reporter,[2]; agonist: LPS 0.1 ug/mL,0.953 ± 0.061
same,IRF reporter,[2]; agonist: MPLA […],1.01 ± 0.11
same,viability score,[3],0.996 (active)
Cc1cn[nH]c1,NF-kB reporter,[1]; [4],0.122 ± 0.015
same,NF-kB reporter,[1]; agonist: LPS 0.1 ug/mL,0.0449 ± 0.0036
same,NF-kB reporter,[1]; agonist: MPLA […],0.154 ± 0.0086
same,IRF reporter,[2]; agonist: 3'3'-cGAMP 10 ug/mL,0.685 ± 0.032
same,IRF reporter,[2]; agonist: LPS 0.1 ug/mL,1.81 ± 0.19
same,IRF reporter,[2]; agonist: MPLA […],2.85 ± 0.43
same,viability score,[3],0.702 (active)
Nc1ncn(C2OC(CO)C(O)C2O)c(=O)n1 (stereo not drawn),NF-kB reporter,[1]; [4],2.76 ± 0.66
same,NF-kB reporter,[1]; agonist: LPS 0.1 ug/mL,1.35 ± 0.075
same,NF-kB reporter,[1]; agonist: MPLA […],4.3 ± 0.27
same,IRF reporter,[2]; agonist: 3'3'-cGAMP 10 ug/mL,0.541 ± 0.026
same,IRF reporter,[2]; agonist: LPS 0.1 ug/mL,0.728 ± 0.099
same,IRF reporter,[2]; agonist: MPLA […],0.714 ± 0.085
same,viability score,[3],0.808 (active)
CCCCCOC(=O)CSc1nnc(-c2ccc(Cl)cc2Cl)o1,NF-kB reporter,[1]; [4],0.957 ± 0.076
same,NF-kB reporter,[1]; agonist: LPS 0.1 ug/mL,0.981 ± 0.083
same,NF-kB reporter,[1]; agonist: MPLA […],0.99 ± 0.048
same,IRF reporter,[2]; agonist: 3'3'-cGAMP 10 ug/mL,1.07 ± 0.23
same,IRF reporter,[2]; agonist: LPS 0.1 ug/mL,1.04 ± 0.051
same,IRF reporter,[2]; agonist: MPLA […],1.02 ± 0.14
same,viability score,[3],1 (active)
CCCCCCCCCCCC1=C(O)C(=O)C=C(O)C1=O,NF-kB reporter,[1]; [4],0.901 ± 0.22
same,NF-kB reporter,[1]; agonist: LPS 0.1 ug/mL,0.642 ± 0.034
same,NF-kB reporter,[1]; agonist: MPLA […],0.675 ± 0.045
same,IRF reporter,[2]; agonist: 3'3'-cGAMP 10 ug/mL,0.566 ± 0.019
same,IRF reporter,[2]; agonist: LPS 0.1 ug/mL,0.823 ± 0.09
same,IRF reporter,[2]; agonist: MPLA […],0.774 ± 0.086
same,viability score,[3],0.167 (inactive)
O=C(Oc1ccc(Cl)c2cccnc12)c1cccc(Cl)c1,NF-kB reporter,[1]; [4],0.981 ± 0.16
same,NF-kB reporter,[1]; agonist: LPS 0.1 ug/mL,1.05 ± 0.093
same,NF-kB reporter,[1]; agonist: MPLA […],0.926 ± 0.11
same,IRF reporter,[2]; agonist: 3'3'-cGAMP 10 ug/mL,0.994 ± 0.032
same,IRF reporter,[2]; agonist: LPS 0.1 ug/mL,1.41 ± 0.21
same,IRF reporter,[2]; agonist: MPLA […],1.45 ± 0.15
same,viability score,[3],1 (active)
COc1cc(CNC2CCCc3ccccc32)cc(OC)c1OC (stereo not drawn),NF-kB reporter,[1]; [4],0.878 ± 0.074
same,NF-kB reporter,[1]; agonist: LPS 0.1 ug/mL,1.02 ± 0.095
same,NF-kB reporter,[1]; agonist: MPLA […],0.982 ± 0.04
same,IRF reporter,[2]; agonist: 3'3'-cGAMP 10 ug/mL,0.865 ± 0.056
same,IRF reporter,[2]; agonist: LPS 0.1 ug/mL,1.05 ± 0.087
same,IRF reporter,[2]; agonist: MPLA […],0.972 ± 0.15
same,viability score,[3],0.992 (active)
CC(Oc1ccccc1)C(=O)NC1CC(C)(C)NC(C)(C)C1 (stereo not drawn),NF-kB reporter,[1]; [4],0.76 ± 0.059
same,NF-kB reporter,[1]; agonist: LPS 0.1 ug/mL,0.966 ± 0.085
same,NF-kB reporter,[1]; agonist: MPLA […],1.06 ± 0.1
same,IRF reporter,[2]; agonist: 3'3'-cGAMP 10 ug/mL,0.993 ± 0.045
same,IRF reporter,[2]; agonist: LPS 0.1 ug/mL,1.26 ± 0.079
same,IRF reporter,[2]; agonist: MPLA […],1.35 ± 0.14
same,viability score,[3],1.02 (active)
